From PubChem BioAssay (NCI) come the findings set out here.

The structures appear in SMILES notation. Compounds without any hit were thinned out: in the full panel of roughly 83,000, 20% have a hit.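 Activity criterion: percent growth below 10, measured after cells in 96-well plates were exposed to a single compound concentration for 48 hours.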 Active and inactive are the calls of the source.

The assay relates to HL-60(TB) leukemia. In words: NCI-60 one-dose screen, 48 h (100 = growth as untreated, 0 = no growth, -100 = all killed). The following applies: 10 µM unless noted.
On to `C[C@@]1(CCC#N)[C@H]2CC[C@@H]3[C@H]4[C@H](C(=O)/C=C/c5cccnc5)CC[C@]4(C#N)CC[C@@]3(C)[C@]2(C)CC[C@H]1C(=O)/C=C/c1cccnc1`, for which the growth is 46% (inactive).

For the molecule `COc1ccc(C(=O)/C=C/c2cc(-c3ccc4c(c3)OCO4)n[nH]2)cc1OC`, the growth is 42.9% (inactive).

As for `CCOC(=O)c1cnc2ccc(Cl)cc2c1NCCCN(C)C`, the growth was -18.6% (active).

With `c1ccc(-c2oc3ccccc3c2-c2ccccc2)cc1`, the growth is 48.5% (inactive).

In the case of `CC(C)CC1NC(C)(C)CO1` (stereo not given), the growth was 133% (inactive).

As for `CS(=O)(=O)CCNCc1ccc(-c2ccc3ncnc(Nc4ccc(OCc5cccc(F)c5)c(Cl)c4)c3c2)o1`, the growth was 20.3% (inactive).

In the case of `CCOC(=O)c1cocc1C(=O)O`, the growth was 80.9% (inactive).

With `NC(=S)NN=C1CCCC1`, the growth is 95.1% (inactive).

In the case of `O=C(COCc1c(-c2ccccc2)no[n+]1[O-])Nc1ccc(C(=O)/C=C/c2ccc3c(c2)OCO3)cc1`, the growth is 88.7% (inactive).

With `CC[C@H](Nc1ncnc2nc[nH]c12)c1nc2cccc(NCc3ccc(C(=O)NO)nc3)c2c(=O)n1-c1ccccc1`, the growth is 17.8% (inactive).

Take `O=C(CCNCc1ccccc1)c1ccccc1`: the growth was 104% (inactive).

`COc1cc2c(cc1OCCCCCN1CCN(c3ncnc4ccccc34)CC1)N=CC1CCCN1C2=O` (stereo not given): the growth was -25.8% (active).

Turning to `N#Cc1c(N)nc(NCCO)nc1-c1ccc(F)cc1`, the growth was 93.6% (inactive).

Regarding `O=C(CCc1nnc(-c2c(Cl)cccc2Cl)o1)c1nc2ccccc2[nH]1`, the growth is -33.8% (active).

For `CC(C)CNCC(=O)Nc1ccc(Cc2ccc(NC(=O)CNCC(C)C)cc2)cc1`, the growth was 38% (inactive).

Regarding `Fc1ccc(COc2ccc(Nc3ncnc4sc5c(c34)CCCC5)cc2)cc1`, the growth was 87.4% (inactive).

On to `CCC(CC)n1c(C)cc(=O)n1C(CC)CC`, for which the growth is 88% (inactive).

In the case of `Cc1ccc(C(=O)Nc2cccc(F)c2)cc1NC(=O)C1(c2ncnc3[nH]ccc23)CC1`, the growth was 64.7% (inactive).

As to `O=C1c2cccnc2-c2ncccc21`, the growth was 95.4% [100 µM] (inactive).

In the case of `Cc1ccc(S(=O)(=O)Nc2cc(Sc3ccccc3)c(O)c3ccccc23)cc1`, the growth was -31.2% (active).

`O=C(Nc1ccc(F)cc1)c1c(NC(=O)C(F)(F)F)sc2c1CCCCC2`: the growth is 17.1% (inactive).

In the case of `COc1ccc(-c2cc(-c3cc(OC)c(OC)c(OC)c3)c(C#N)c(=O)n2CCCCCC(=O)NO)cc1`, the growth is 103% (inactive).

With `O=[n+]1ccn([O-])c2ccccc21`, the growth was 118% (inactive).

For `Cc1ccc(-c2cc3c(cc2O)C2CCCCC2(N2CCOCC2)O3)cc1` (stereo not given), the growth is 96.1% (inactive).

For the molecule `Cc1ccc(S(=O)(=O)OC[C@@]2(C)CC[C@]3(C)CC[C@]4(C)C(=CC[C@@H]5[C@@]6(C)CCCNC(C)(C)[C@@H]6CC[C@]54C)[C@@H]3C2)cc1`, the growth was -63% (active).

With `CCCCNCC(=O)Nc1ccc(C(=O)OCC)cc1`, the growth is 86.9% (inactive).

Consider `C=C(C)[C@@H]1CC[C@]2(CN)CC[C@]3(C)[C@H](CC[C@@H]4[C@@]5(C)CCC(=O)NC(C)(C)[C@@H]5CC[C@]43C)[C@@H]12`, for which the growth is -50.5% (active).

Take `O=C1NC(=C(Cl)Cl)/C(=N/S(=O)(=O)NCCc2c[nH]c3ccccc23)N1`: the growth was 50.2% (inactive).

On to `Nc1ccc(S(=O)(=O)Nc2cc(I)cc(I)c2)cc1`, for which the growth is -75% (active).

For the molecule `Cc1cc(N2CCCC2)nc(NC2CCCC(Nc3ccnc4cc(Cl)ccc34)C2)n1` (stereo not given), the growth was -68.5% (active).

As to `O=C(c1ccccc1)C(Br)C(Br)c1cccc([N+](=O)[O-])c1` (stereo not given), the growth is -2.38% (active).

Turning to `CCCCCCCC/C=C\CCCCCCCCOc1cccc(CC(=O)NCC[N+](C)(C)C)c1`, the growth is 61.1% (inactive).

Consider `O=C(Nc1cccc(-n2cc(-c3ccncc3)c(-c3cc(O)cc(Cl)c3)n2)c1)c1ccc(N2CCOCC2)c(C(F)(F)F)c1`, for which the growth was -46.4% (active).

In the case of `Cc1c(F)cccc1NC(=O)c1sc2nc3c(cc2c1N)CCCCC3`, the growth was 6.49% (active).

As to `O=C1N=c2ccccc2=C1c1sc(=Nc2ccccc2)n(Nc2ccccc2)c1O`, the growth was 97.5% (inactive).

For the molecule `COc1ccc2c(c1)C(C)Cc1c(ncnc1-n1cnc3ccccc31)N2C` (stereo not given), the growth was -5.85% (active).

For the molecule `Oc1ccc(Cl)cc1Cc1cc(Cl)cc(Cl)c1O`, the growth is -11.1% (active).

`COc1ccc2c(c1)c(=O)oc1c(C)c(OCC(C)=O)ccc12`: the growth is 110% (inactive).

For `O=C(/C=C/C12c3ccccc3C(c3ccccc31)C1C(=O)NC(=O)C12)c1cccs1` (stereo not given), the growth was 6.95% (active).

As to `CN1CCN(c2c(F)cc(NC3=C(Cl)C(=O)c4ncccc4C3=O)cc2F)CC1`, the growth is -24.7% (active).
